TIM10 inh: TIM10 yeast growth inhibition; S. cerevisiae TIM10 strain growth, BacTiter-Glo luminescence, 24 h; inhibition, % at 10 µM; 330,000 compounds, 1.4% hits; AID 463195;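 active = inhibition of 40% or more at the single tested concentration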;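 also: wild-type TIM10 isogenic control strain grown at permissive 25 °C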
V-ATPase pH: alters yeast V-ATPase proton transport. S. cerevisiae, pHLuorin cytosolic pH fluorescence. response, % at 10 µM. 350,000 compounds, 0.37% hits; in the data active = response mostly above about 7.3%, no sharp cut-off; inactive = mostly below about 5.4%; also: actives read high
tim10-1 inh: tim10-1 yeast growth inhibition | S. cerevisiae tim10-1 ts strain growth, BacTiter-Glo, 24 h | inhibition, % at 20 µM | 330,000 compounds, 2.2% hits;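 active = inhibition of at least 40%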;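 also: mutant grown at 25 °C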
tim23-1 inh: growth inhibitors of tim23-1 mutant yeast; S. cerevisiae tim23-1 growth, BacTiter-Glo luminescence, 24 h; inhibition, % at 20 µM; 330,000 compounds, 1.3% hits; AID 463212;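 active = growth inhibition of the mutant yeast at or above 50%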;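 also: temperature-sensitive mutant grown at 25 °C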
NALP1 inh: inhibitors of NALP1 inflammasome in yeast. S. cerevisiae NALP1/ASC/caspase-1 growth, X-gal OD620, 72 h. inhibition, % at 10 µM. 280,000 compounds, 0.61% hits. AID 2071; in the data active = inhibition mostly above about 24%, no sharp cut-off; inactive = mostly below about 32%
NLRP3 yeast inh: NALP3 inhibition in yeast; 330,000 compounds, 0.39% hits; AID 2825; Yeast reconstituted NLRP3/ASC/caspase-1, beta-gal luminescence, 24 h; inhibition, % at 10 µM;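 active = inhibition of 50% or more; inactive = inhibition below 50%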
NALP3 yeast conf: NALP3 inhibition confirmation in yeast; shares compounds with NLRP3 yeast inh; yeast expressing human NALP3, luminescence; inhibition, % at 10 µM; 1,300 compounds, 81% hits; AID 435006; in the data active = inhibition above about 48%
Casp1 ASC ctr: active in yeast caspase-1-ASC counter-screen for NALP3 inhibitors | AID 488784 | 1,000 compounds, 66% hits | yeast expressing Caspase-1-ASC, luminescence counter screen | inhibition, % at 10 µM | shares compounds with NLRP3 yeast inh
NALP3 retest: confirmation retest of NALP3 inhibitors in yeast; shares compounds with NLRP3 yeast inh; yeast expressing human NALP3, luminescence read-out; inhibition, % at 10 µM; 1,000 compounds, 53% hits; AID 488794
Hits are given with their value; 0 = inactive; - = no result given. Hits are enriched below; roughly 4.2% of the tested compounds scored in any of these assays. Rule as the data show it, unless noted: active = inhibition above about 50%; inactive = the rest.

SMILES	TIM10 inh	V-ATPase pH	tim10-1 inh	tim23-1 inh	NALP1 inh	NLRP3 yeast inh	NALP3 yeast conf	Casp1 ASC ctr	NALP3 retest
CN(C)c1ccc(N=Nc2cccc(F)c2)cc1	0	0	0	0	0	52	0	51	0
Cc1ccc(OC(=O)c2ccc(C)c(C)c2)cn1	0	0	0	0	0	54	54	75	0
CCOC(=O)c1sc(NC(=O)c2cccc(S(=O)(=O)N(CC)CC)c2)cc1C	0	0	0	0	0	0	-	-	-
O=C(O)c1cc(N2C(=O)C3C4C=CC(C4)C3C2=O)ccc1N1CCOCC1 (configuration not stated)	0	0	0	0	0	0	-	-	-
O=C1OC(CC(=O)N(Cc2nnc(-c3ccccc3Cl)o2)C2CC2)c2ccccc21 (configuration not stated)	0	0	0	0	-	0	-	-	-
c1ccc2c(c1)Cn1c-2nc2ccccc21	0	0	0	0	-	70	73	84	77
C(=C\c1nc2ccccc2[nH]1)/c1ccccc1	0	0	0	0	0	61	84	60	57
CCC1(c2ccc(Cl)cc2)NC(=O)N(CC(=O)NCc2ccc(F)cc2)C1=O (configuration not stated)	0	0	0	0	0	0	-	-	-
CC1CCc2c(nc3sc4c(c3c2N)CCCC4)C1 (configuration not stated)	0	0	0	0	41.6	53.7	77.5	67.0	58.0
Cc1ccc(OCCn2c(=S)[nH]c3ccccc32)c(C(C)C)c1	0	0	0	0	0	75	81	56	0
O=C(NCc1ccc(F)cc1)C1CCCN(C(=O)NCc2ccccc2)C1 (configuration not stated)	0	0	0	0	0	0	-	-	-
CCC(=O)N1CCN(c2ccc(NC(=O)c3ccc(N4CCOCC4)c([N+](=O)[O-])c3)cc2)CC1	0	0	0	0	38	0	-	-	-
O=C(Nc1ccc(Nc2ccccc2)cc1)c1ccc(F)cc1	0	0	0	0	0	62	78	59	53
CC(C)OCCCNC1=C(Cl)C(=O)c2ccccc2C1=O	0	0	0	0	0	0	-	-	-
O=C(COC(=O)c1cncc(Br)c1)NCC12CC3CC(CC(C3)C1)C2	0	0	0	0	-	0	-	-	-
CCN(CC)C(=O)Cn1ncc2c1-c1ccccc1OC2	0	0	0	0	0	0	-	-	-
Cc1cc(NC(=O)Nc2cc(Cl)sc2Cl)no1	0	0	0	0	0	0	-	-	-
Nc1ccc(NC(=O)NC2CCCCC2)cc1[N+](=O)[O-]	0	0	0	0	0	0	-	-	-
O=C(N1CCCC1)C(F)(F)Oc1ccc(F)cc1	0	0	0	0	0	0	-	-	-
c1ccc(-c2n[nH]c3ccccc23)cc1	0	0	0	0	22	65	85	70	63
S=C1SCN(Cc2cccnc2)CN1Cc1cccnc1	0	0	0	0	69	57	58	0	0
N#C/C(=N\Nc1ccc(Cl)cc1)C(=O)c1ccsc1	0	0	0	0	0	55	0	-	-
Cc1cc(Cl)c2oc(C(=O)N(C)Cc3ccon3)c(C)c2c1	0	0	0	0	42	50	48	0	0
CC(C)N1CCN(Cc2cccn2-c2nccs2)CC1CCO (configuration not stated)	0	0	0	0	0	0	-	-	-
Cc1cccc2c1-c1sc(C(=O)Nc3ccccc3N3CCN(C)CC3)cc1CO2	0	0	0	0	-	55	64	-	-
SMILES	TIM10 inh	V-ATPase pH	tim10-1 inh	tim23-1 inh	NALP1 inh	NLRP3 yeast inh	NALP3 yeast conf	Casp1 ASC ctr	NALP3 retest
O=C(Cc1ccc(Cl)cc1)Nc1cc(Cl)ccn1	0	0	0	0	-	0	-	-	-
NCCc1nnc(SCc2ccccc2Cl)o1	0	0	0	0	0	73	73	70	72
C/C(=N\NC(=S)Nc1cccc(C)c1)c1ccco1	0	0	0	0	0	53	0	-	-
C/C(=N\NC(=O)CC#N)C1COc2ccccc2O1 (configuration not stated)	0	0	0	0	0	0	-	-	-
CCNc1nc(N)c(C(=C(C#N)C#N)c2ccccc2)s1	0	0	0	0	0	0	-	-	-
O=S(=O)(c1c(Cl)sc(Cl)c1Br)N1CCCC1	0	0	0	0	0	64	64	62	67
Cc1ccc(C(C)NC(=O)C23CC4CC(CC(C4)C2)C3)cc1 (configuration not stated)	0	0	0	0	0	0	-	-	-
CCn1cnc2c1c(=O)n(CC(=O)OC(C)C(N)=O)c(=O)n2Cc1ccccc1 (configuration not stated)	0	0	0	0	0	0	-	-	-

Source: PubChem
